Measured values reported in publication PMC12864922, “TDP-43 directly inhibits mRNA accumulation in neurites through modulation of mRNA stability”.
In all, about 9,900 sequences were measured (“r (bound/input frequency ratio)”: median about 0.7, highest 2% from about 6.5 on). The list comes from a sample in which the highest values are over-represented; it also holds similar and randomly drawn sequences.

B1: ENSMUSG00000090935.669|Synj2bp (ssRNA)
RNA: GGGAGUUCUACAGUCCGACGAUCGCUUCGAUAUCCGCAUGCUAUGGAGUGAGAUGAGUGUGUGCCAGCCAGCAACUCUGUCCUUCUAGGUAACUGGUUCAUGCUGAACCUUGAGAUUCACCACUGUCAGGAGCUCUCUCUCUCUGCUUAGAAUCAUCCAGACAGCGGGCUGGUCAGCCCACAUUAAAUAAGAACAUGUGGGACUAGAAUUCAGUCAACAAUGACAUGUUUCAUCAGGUGGUUAAAAUGUACAGAUUCUGUUGGAAAUGUUCCAUGGUAUUUCAAUAGCCAGAAUGAAGAACUGCUCUUGCGGUCGCACUAGUGUGGAAUUCUCGGGUGUCAAGG
B2: ENSMUSG00000061578.1449|Ksr2 (ssRNA)
RNA: GGGAGUUCUACAGUCCGACGAUCGCUUCGAUAUCCGCAUGCUAGGUAUAUAAAUGGAUGGAUGGGUGAUGGAUGGGUAAAUGAAUGGAUAGGUAUGUGAAUGAAUGGAUGAUGGAUGAAUGGAUGGGUAGGUGGGUAGAUAGGUAUAUGAAUGAAUGGAUGAAUGGAUGGGUGAAUGGAUGGAUAGGUAUGUGAAUAAAUGGAUGGAUGGAUGGAUUGAUUUGUGAAUGAAUGGAUGAAUGGAUGGGUAGGUGGGUGGAUGCAUAGGCAAGUAGAUGAAUGAAUAUGUGGGUAGAAGGGUGAGCUCUUGCGGUCGCACUAGUGUGGAAUUCUCGGGUGUCAAGG
B3: ENSMUSG00000061578.1443|Ksr2 (ssRNA)
RNA: GGGAGUUCUACAGUCCGACGAUCGCUUCGAUAUCCGCAUGCUAGCAAGUAGGAUGGAUGGAUGAGUGAGUGGAUAGGUAGGUAUAUAAAUGGAUGGAUGGGUGAUGGAUGGGUAAAUGAAUGGAUAGGUAUGUGAAUGAAUGGAUGAUGGAUGAAUGGAUGGGUAGGUGGGUAGAUAGGUAUAUGAAUGAAUGGAUGAAUGGAUGGGUGAAUGGAUGGAUAGGUAUGUGAAUAAAUGGAUGGAUGGAUGGAUUGAUUUGUGAAUGAAUGGAUGAAUGGAUGGGUAGGUGGGUGGAUGCAUAGGCUCUUGCGGUCGCACUAGUGUGGAAUUCUCGGGUGUCAAGG
B4: ENSMUSG00000061578.1454|Ksr2 (ssRNA)
RNA: GGGAGUUCUACAGUCCGACGAUCGCUUCGAUAUCCGCAUGCUAGGGUAAAUGAAUGGAUAGGUAUGUGAAUGAAUGGAUGAUGGAUGAAUGGAUGGGUAGGUGGGUAGAUAGGUAUAUGAAUGAAUGGAUGAAUGGAUGGGUGAAUGGAUGGAUAGGUAUGUGAAUAAAUGGAUGGAUGGAUGGAUUGAUUUGUGAAUGAAUGGAUGAAUGGAUGGGUAGGUGGGUGGAUGCAUAGGCAAGUAGAUGAAUGAAUAUGUGGGUAGAAGGGUGAGUGGGUGGAUGAAUGGAUGGAUAGGUUGGUACUCUUGCGGUCGCACUAGUGUGGAAUUCUCGGGUGUCAAGG
B5: ENSMUSG00000090935.713|Synj2bp (ssRNA)
RNA: GGGAGUUCUACAGUCCGACGAUCGCUUCGAUAUCCGCAUGCUAAAGUCCAGAGCUCUGCUCUCUGAGCAUCUGCCCCAGAUACAGAGGCAGAGUAUGAAGUGGAACAUUGUUUUAUUCCUAGGUGCUCAGGACAGACUGAUCAACCUCCAGUAACAUAUGUGGUUAGUAAGUGCUUCAGCUUGUGUAGCCAUUAAUAACCAAGUCAUAGGAUUGUGAAUCUAAAAUACUCCUGGGUAAAAUUUGUAUUAGAAUGGAAAAAAAAAUGAGGGUCAGAAAGGUGAGCUAACUUCAAGUUAGAUACUCUCUUGCGGUCGCACUAGUGUGGAAUUCUCGGGUGUCAAGG
B6: ENSMUSG00000031028.414|Tub (ssRNA)
RNA: GGGAGUUCUACAGUCCGACGAUCGCUUCGAUAUCCGCAUGCUAUUCUUUUUGGUCCUUGGCUGGGUAGCAAAUUGGUGAGAAGAGCAGCCUAGUCUGUAAGAGUGCAGGGCAGCUGGAACCUUAGGCAGCUCCUCUGUAUGCUACCGGCUCCACACCCUAACACUCUCCACCCUCUGCUCCAAACCAGUUCUUCUGCAGAGUGGUGAUGUUAGCUUCCCCAGCUCCUCUCCAAGUCUAGCUUUUUCUGUCCUUCUGGCUCCAAGGUGCUCUGUGUCUGUGUGUGUGUGUCUGUCUGUGUGUGUCUCUUGCGGUCGCACUAGUGUGGAAUUCUCGGGUGUCAAGG
B7: ENSMUSG00000031028.410|Tub (ssRNA)
RNA: GGGAGUUCUACAGUCCGACGAUCGCUUCGAUAUCCGCAUGCUAAGAUCCCUUACCCCUCAUCCCCUCUUCUUUUUGGUCCUUGGCUGGGUAGCAAAUUGGUGAGAAGAGCAGCCUAGUCUGUAAGAGUGCAGGGCAGCUGGAACCUUAGGCAGCUCCUCUGUAUGCUACCGGCUCCACACCCUAACACUCUCCACCCUCUGCUCCAAACCAGUUCUUCUGCAGAGUGGUGAUGUUAGCUUCCCCAGCUCCUCUCCAAGUCUAGCUUUUUCUGUCCUUCUGGCUCCAAGGUGCUCUGUGUCUGUCUCUUGCGGUCGCACUAGUGUGGAAUUCUCGGGUGUCAAGG
B8: ENSMUSG00000031028.415|Tub (ssRNA)
RNA: GGGAGUUCUACAGUCCGACGAUCGCUUCGAUAUCCGCAUGCUAUUGGUCCUUGGCUGGGUAGCAAAUUGGUGAGAAGAGCAGCCUAGUCUGUAAGAGUGCAGGGCAGCUGGAACCUUAGGCAGCUCCUCUGUAUGCUACCGGCUCCACACCCUAACACUCUCCACCCUCUGCUCCAAACCAGUUCUUCUGCAGAGUGGUGAUGUUAGCUUCCCCAGCUCCUCUCCAAGUCUAGCUUUUUCUGUCCUUCUGGCUCCAAGGUGCUCUGUGUCUGUGUGUGUGUGUCUGUCUGUGUGUGUGUGUGUCUCUUGCGGUCGCACUAGUGUGGAAUUCUCGGGUGUCAAGG
B9: ENSMUSG00000031028.413|Tub (ssRNA)
RNA: GGGAGUUCUACAGUCCGACGAUCGCUUCGAUAUCCGCAUGCUACCCCUCUUCUUUUUGGUCCUUGGCUGGGUAGCAAAUUGGUGAGAAGAGCAGCCUAGUCUGUAAGAGUGCAGGGCAGCUGGAACCUUAGGCAGCUCCUCUGUAUGCUACCGGCUCCACACCCUAACACUCUCCACCCUCUGCUCCAAACCAGUUCUUCUGCAGAGUGGUGAUGUUAGCUUCCCCAGCUCCUCUCCAAGUCUAGCUUUUUCUGUCCUUCUGGCUCCAAGGUGCUCUGUGUCUGUGUGUGUGUGUCUGUCUGUCUCUUGCGGUCGCACUAGUGUGGAAUUCUCGGGUGUCAAGG
B10: ENSMUSG00000031028.412|Tub (ssRNA)
RNA: GGGAGUUCUACAGUCCGACGAUCGCUUCGAUAUCCGCAUGCUACCUCAUCCCCUCUUCUUUUUGGUCCUUGGCUGGGUAGCAAAUUGGUGAGAAGAGCAGCCUAGUCUGUAAGAGUGCAGGGCAGCUGGAACCUUAGGCAGCUCCUCUGUAUGCUACCGGCUCCACACCCUAACACUCUCCACCCUCUGCUCCAAACCAGUUCUUCUGCAGAGUGGUGAUGUUAGCUUCCCCAGCUCCUCUCCAAGUCUAGCUUUUUCUGUCCUUCUGGCUCCAAGGUGCUCUGUGUCUGUGUGUGUGUGUCUCUCUUGCGGUCGCACUAGUGUGGAAUUCUCGGGUGUCAAGG
B11: ENSMUSG00000031028.411|Tub (ssRNA)
RNA: GGGAGUUCUACAGUCCGACGAUCGCUUCGAUAUCCGCAUGCUACUUACCCCUCAUCCCCUCUUCUUUUUGGUCCUUGGCUGGGUAGCAAAUUGGUGAGAAGAGCAGCCUAGUCUGUAAGAGUGCAGGGCAGCUGGAACCUUAGGCAGCUCCUCUGUAUGCUACCGGCUCCACACCCUAACACUCUCCACCCUCUGCUCCAAACCAGUUCUUCUGCAGAGUGGUGAUGUUAGCUUCCCCAGCUCCUCUCCAAGUCUAGCUUUUUCUGUCCUUCUGGCUCCAAGGUGCUCUGUGUCUGUGUGUGUCUCUUGCGGUCGCACUAGUGUGGAAUUCUCGGGUGUCAAGG

Biological target: TDP-43 (Homo sapiens, UniProt Q13148 1-414)
Assay: RNA Bind-n-Seq with designed 260-mer pool; 25 mM Tris-HCl, 150 mM KCl, 3 mM MgCl2, BSA (printed 500 mg/mL), 20 units/mL SUPERase IN; pH not stated; 500 nM RNA pool, 1 h, 4 C; TDP-43 5, 50, 500 nM; high values mean tight binding
Conditions: protein: recombinant; tags: SBP (GST cleaved off with PreScission; pGEX-GST-SBP)
In short: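 Binding (R) is the ratio of each oligo's mapped-read-normalized abundance in the bound fraction to its abundance in the input. To obtain it, SBP-tagged recombinant TDP-43 (5, 50 or 500 nM) on streptavidin beads was incubated with 500 nM of an in vitro-transcribed 260-nt 3′ UTR oligo pool for 1 h at 4 °C in 25 mM Tris-HCl, 150 mM KCl, 3 mM MgCl2, BSA and SUPERase IN. The RNA retained after washing was released with biotin, then reverse transcribed, amplified by PCR and sequenced.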

Chain of TDP-43 (Q13148 whole entry): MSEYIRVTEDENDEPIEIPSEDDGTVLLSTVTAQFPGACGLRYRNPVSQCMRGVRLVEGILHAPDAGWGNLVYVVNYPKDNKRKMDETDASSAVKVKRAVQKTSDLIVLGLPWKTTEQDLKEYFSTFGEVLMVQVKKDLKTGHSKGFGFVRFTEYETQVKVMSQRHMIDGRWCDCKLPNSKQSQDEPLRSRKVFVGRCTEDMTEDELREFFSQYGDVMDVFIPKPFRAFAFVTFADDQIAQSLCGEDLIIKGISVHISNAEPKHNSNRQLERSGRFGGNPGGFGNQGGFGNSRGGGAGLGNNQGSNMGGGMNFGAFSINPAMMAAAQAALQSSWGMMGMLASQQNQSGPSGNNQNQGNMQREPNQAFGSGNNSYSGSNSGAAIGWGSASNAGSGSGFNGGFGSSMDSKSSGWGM

| Binder | binding signal |
| --- | --- |
| B1 | 1.53 R (bound/input frequency ratio) |
| B2 | 3.93 R (bound/input frequency ratio) |
| B3 | 9.18 R (bound/input frequency ratio) |
| B4 | 2.48 R (bound/input frequency ratio) |
| B5 | 1.85 R (bound/input frequency ratio) |
| B6 | 6.55 R (bound/input frequency ratio) |
| B7 | 1.11 R (bound/input frequency ratio) |
| B8 | 6.65 R (bound/input frequency ratio) |
| B9 | 3.56 R (bound/input frequency ratio) |
| B10 | 2.36 R (bound/input frequency ratio) |
| B11 | 1.34 R (bound/input frequency ratio) |
